Screens deposited in PubChem BioAssay by National Center for Advancing Translational Sciences (NCATS).
HCMV antiviral = qHTS Assay for inhibitors of the human cytomegalovirus (HCMV). HFF cells, HCMV-luciferase reporter, 72 h; active compounds read low. activity change, negative = inhibition, % at 57.5 µM. 410,000 compounds, 4.5% hits. AID 1259415, 2018; in the data active = activity change below about -60%; inconclusive = no clear call, values can overlap the other calls; inactive = above about -39%
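Luciferase read-out from HCMV-luciferase-infected HFFs (MOI 1 PFU/cell) 72 h post infection at 37C; compounds added after 16 h cell attachment; activity normalized between buffer-only basal and Salinomycin (10uM) inhibitor controls.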
Vaccinia Venus = qHTS for Stage-Specific Inhibitors of Vaccinia Orthopoxvirus: Venus Reporter Primary qHTS; Vaccinia virus Venus reporter expression, fluorescence; Potency, µM (highest dose often 36.5 µM), for inactives: at the top dose activity change, negative = inhibition, usual class: inhibitors; 330,000 compounds, 0.46% hits; calls by dose curve; tested in A549 cells; note: potency is the fitted concentration of half-maximal effect; nearly all actives have a fitted effect of over 30% in size
VACV mCherry inh = qHTS for Stage-Specific Inhibitors of Vaccinia Orthopoxvirus: mCherry Reporter Primary qHTS; Vaccinia virus mCherry reporter infection, fluorescence; AID 720579, 2013; 310,000 compounds, 0.63% hits; Potency, µM (highest dose often 36.5 µM), inactives show at the highest dose activity change, negative = inhibition, hits mostly inhibitors; calls by dose curve; tested in A549 cells; note: potency is the fitted concentration of half-maximal effect; nearly all actives have a fitted effect of over 35% in size
HCV inhibitor = qHTS Assay for Inhibitors of Hepatitis C Virus (HCV) | 340,000 compounds, 3.4% hits | Potency, µM (doses to about 41.8 µM), inactives show at the top dose activity change, negative = inhibition, most hits filed as inhibitors | Huh7.5.1 HCVcc-Cre infection, luciferase reporter, 44 h; active = well fitted inhibition curve with a large enough effect; inconclusive = small, poorly fitted or top-dose-only effect, or another doubt; inactive = no such curve, though single readings can be large or run the other way; note: potency is the fitted concentration of half-maximal effect
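Seed cells (1,000/well) for 4 h; treat with compound and infect with HCVcc-Cre, moi about 0.5. Incubate 44 h, then detect luciferase activity.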
FMDV antiviral = High Throughput Screening for Foot and Mouth Disease Virus Antivirals; FMDV antiviral cell-based qHTS; Potency, µM (doses to about 57.9 µM), for the others: at the top dose activity change, negative = inhibition, hits mostly inhibitors; 410,000 compounds, 1.2% hits; calls by dose curve; tested in HEK293T cells; note: read-out not given here; potency is the fitted concentration of half-maximal effect; nearly all actives have a fitted effect of over 45% in size
Starred values were filed as active, the others as inactive; [ ] = another dose, or the depositor's remark. This is a sample that favours compounds with a hit; in the whole collection about 7.3% have one here. % is set by controls: 0 for no effect and ±100 for the full control effect.

How did CC(=O)Nc1nc(-c2ccc([N+](=O)[O-])cc2)cs1 do in these assays?
HCMV antiviral: -84.8*; HCV inhibitor: 9.9%; FMDV antiviral: 7.3%

How did CCN(CCCl)c1cc(CN(C)C)cc(NC(=O)c2ccc(C(=O)Nc3cc(CN(C)C)cc(N(CC)CCCl)c3)cc2)c1 do in these assays?
HCMV antiviral: -101.1*; Vaccinia Venus: 2.82µM*; VACV mCherry inh: 1.26µM*; HCV inhibitor: 1.41µM*; FMDV antiviral: inconclusive

Results for O=C1NC(Cc2ccccc2)c2nc3cc(Cl)ccc3c(=O)n2-c2ccccc21 (stereo unspecified) ?
HCMV antiviral: 6.6; HCV inhibitor: 3.55µM*

Results for COc1ccc(-c2noc(-c3ccccc3C(=O)NCc3ccco3)n2)cc1 ?
HCMV antiviral: 31.9; Vaccinia Venus: -4.0%; HCV inhibitor: -19.3%; FMDV antiviral: 15.2%

How did COc1ccc2c(c1)CCc1cnc(-n3ncc(C(=O)NCc4cc(C)no4)c3C3CC3)nc1-2 do in these assays?
Vaccinia Venus: -17.7%; VACV mCherry inh: inconclusive; FMDV antiviral: 13.6%

Results for O=C(CNc1cccc(S(=O)(=O)N2CCCC2)c1)Nc1cccc(Br)c1 ?
HCMV antiviral: -29.4; Vaccinia Venus: inconclusive; VACV mCherry inh: -23.9%; HCV inhibitor: inconclusive; FMDV antiviral: inconclusive

Results for CCC[C@H]1[C@@H](NS(=O)(=O)c2ccc(Cl)cc2)CC[C@@]23CCCN2C(=O)CCC[C@@H]13 ?
HCMV antiviral: -16.7

What do the screens show for `Cc1cc(Br)ccc1NC(=O)COC(=O)c1ccccc1OCC(N)=O`?
Vaccinia Venus: -6.2%; VACV mCherry inh: -5.1%

What do the screens show for `COc1ccc(CCNC(=O)c2ccc3c(c2)CCN3S(=O)(=O)c2ccc(Cl)cc2)cc1`?
HCMV antiviral: -35.8; Vaccinia Venus: -23.2%; VACV mCherry inh: -23.5%; FMDV antiviral: -24.4%

How did Cc1ccc(NC(=O)CSc2nc3ccccc3c3nc(CCn4c(C)nc5ccccc54)nn23)cc1F do in these assays?
HCMV antiviral: -11.3; Vaccinia Venus: inconclusive; VACV mCherry inh: inconclusive; FMDV antiviral: -26.5%

What do the screens show for `N#Cc1c(N)n(CCc2ccc(F)cc2)c2nc3ccccc3nc12`?
HCMV antiviral: -68.9*; Vaccinia Venus: -17.1%; HCV inhibitor: -4.1%; FMDV antiviral: -23.4%

Results for CC1(c2cc(F)ccc2F)NC(=O)N(CC(=O)Nc2cccc(S(=O)(=O)N3CCCC3)c2)C1=O (stereo unspecified) ?
HCMV antiviral: 0.0; HCV inhibitor: 2.2%; FMDV antiviral: -18.9%

Results for Cc1ccc(C)c(Cn2cnc3ccccc3c2=O)c1 ?
HCMV antiviral: -14.7; Vaccinia Venus: 3.3%; VACV mCherry inh: 2.3%; FMDV antiviral: 20.2%

What do the screens show for `O=C1C(=Cc2ccccc2[N+](=O)[O-])Cc2ccccc21`?
HCMV antiviral: -95.6*; Vaccinia Venus: inconclusive; VACV mCherry inh: inconclusive; FMDV antiviral: inconclusive

How did COCCCn1c(SCC(=O)Nc2ccc(C)cc2)nc2ccccc2c1=O do in these assays?
HCMV antiviral: -71.2*; Vaccinia Venus: 1.5%; VACV mCherry inh: inactive; HCV inhibitor: 3.8%; FMDV antiviral: 0.8%

How did Cc1cccc(NC(=O)c2ccccc2NC(=O)CCC(=O)O)c1 do in these assays?
HCMV antiviral: -79.4*; Vaccinia Venus: -15.0%; VACV mCherry inh: inactive; HCV inhibitor: 33.4%; FMDV antiviral: 8.6%

How did O=C(c1ccc2c(=O)n(Cc3ccc(Cl)cc3)c(=S)[nH]c2c1)N1CCOCC1 do in these assays?
HCMV antiviral: -65.0*; Vaccinia Venus: -17.9%; VACV mCherry inh: -4.3%; HCV inhibitor: -4.8%; FMDV antiviral: inconclusive

Results for CC(Sc1nc2ccccc2[nH]1)C(=O)Nc1ccccc1F (stereo unspecified) ?
HCMV antiviral: -73.0*; Vaccinia Venus: -6.4%; VACV mCherry inh: -2.7%; HCV inhibitor: 3.0%; FMDV antiviral: -15.6%

What do the screens show for `Cc1ccc(Cc2nc(-c3ccncc3)no2)cc1`?
HCMV antiviral: -18.8; HCV inhibitor: 5.0%; FMDV antiviral: -1.0%

What do the screens show for `CCN(c1ccccc1)S(=O)(=O)c1ccc(OC)c(NC(=O)C2CC2)c1`?
HCMV antiviral: -9.9; HCV inhibitor: -22.9%; FMDV antiviral: -7.7%

How did CCOC(=O)c1ccc(NC(=O)c2nc[nH]c2C(=O)N[C@@H](Cc2ccccc2)C(=O)OC(C)(C)C)cc1 do in these assays?
HCMV antiviral: 10.9; Vaccinia Venus: inconclusive; VACV mCherry inh: 12.6µM*; HCV inhibitor: 49.1%; FMDV antiviral: inconclusive

What do the screens show for `O=C(O)CSc1nc(-c2cccs2)cc(C(F)(F)F)n1`?
HCMV antiviral: -18.9; Vaccinia Venus: 5.6%; VACV mCherry inh: 5.6%; HCV inhibitor: -21.8%; FMDV antiviral: -13.8%

Results for O=C(Nc1ccc(Oc2cccnc2)cc1)C1CCN(Cc2ccccc2F)CC1 ?
HCMV antiviral: -30.9; Vaccinia Venus: -20.4%; VACV mCherry inh: -4.6%; HCV inhibitor: inconclusive; FMDV antiviral: inconclusive

Results for Cc1ccc(NC(=O)C(C)c2cccc(C(=O)c3ccccc3)c2)cc1O (stereo unspecified) ?
HCMV antiviral: -62.3*; Vaccinia Venus: inconclusive; VACV mCherry inh: inconclusive; HCV inhibitor: inconclusive; FMDV antiviral: inconclusive

Results for O=C(CN1C(=O)C2(SCC(=O)N2c2ccc(F)cc2)c2ccccc21)NC1CCCCC1 (stereo unspecified) ?
HCMV antiviral: -3.5; Vaccinia Venus: 12.5%; VACV mCherry inh: 5.6%; FMDV antiviral: -18.0%

What do the screens show for `CCN(CC)C(=O)c1ccc2c(c1)N(Cc1ccc(C(F)(F)F)cc1)C(=O)c1ccccc1S2`?
HCMV antiviral: -12.6; Vaccinia Venus: -16.3%; VACV mCherry inh: -18.3%; FMDV antiviral: inconclusive

How did CC1CCCN(c2cccc3c2S(=O)(=O)N([C@H](C)c2ccccc2)C[C@@H](COCc2ccccc2)O3)C1 (stereo partly specified) do in these assays?
HCMV antiviral: -82.0*

What do the screens show for `O=C1Nc2cc(C(=O)NCCCN3CCCC3)ccc2S/C1=C/c1ccccc1F`?
HCMV antiviral: -36.9; HCV inhibitor: inconclusive; FMDV antiviral: -18.3%

What do the screens show for `COc1ccc(NCC(=O)Nc2cccc(S(=O)(=O)N3CCCC3)c2)cc1Cl`?
HCMV antiviral: 43.9; HCV inhibitor: 10µM*; FMDV antiviral: -11.5%

How did O=C(NCc1cccnc1)c1ccc(COc2ccccc2Cl)cc1 do in these assays?
HCMV antiviral: -73.4*; HCV inhibitor: inconclusive; FMDV antiviral: -25.8%

Results for Fc1ccc(NC(=S)Nc2ccc(Cl)cc2)cc1 ?
HCMV antiviral: -78.4*; Vaccinia Venus: -16.4%; VACV mCherry inh: -1.9%; HCV inhibitor: -3.2%; FMDV antiviral: 19.0%

What do the screens show for `COc1cc2[nH]c(=O)n(Cc3ccc(C(=O)N4CCN(c5ccc(Cl)cc5)CC4)cc3)c(=O)c2cc1OC`?
HCMV antiviral: -9.3; Vaccinia Venus: inconclusive; VACV mCherry inh: inconclusive; FMDV antiviral: 25.1µM*
